Assay results: the supplement of paper PMC10849652
The full data set covers some 8,800 targets. This sample favours those with a hit. About 0.5% of all pairs of compound and target were hits.

Tests used:
Assay in all cases: log2 fold change, soluble protein after heating vs DMSO (PISA); higher = thermal stabilisation; K562 lysate, 10 uM; active = over 0.2 and 3.5 SD of the protein, either way, in both replicates (recomputed)
[1] = compound: C#Cc1cccc(Nc2ncnc3cc(OCCOC)c(OCCOC)cc23)c1 [erlotinib]
How it was run: (§1)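 Thermal stability, expressed as log-two fold change relative to solvent controls, is given from duplicates. Crude K562 extract in PBS pH 7.4 with 1 mM MgCl2, at 1 mg/mL protein, was treated with 10 μM compound for 30 min and heated in aliquots for 3 min across 48°C-58°C. After pooling, adjustment to 0.5% NP-40 at 4°C and centrifugation at 21,000xg for 90 min, supernatant protein was measured by TMTpro 16plex LC-MS/MS with channel sums equalised.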

[2] = compound: C/C(=N\NC(=O)C1=CC(=CC=C1)S(=O)(=O)N2CCOCC2)/C3=C(C=CC(=C3)Cl)O
How it was run: as §1

[3] = compound: C1=CC(=CC=C1C2=NC3=C(N2)C=C(C=C3)C(=O)N)OC4=CC=C(C=C4)Cl
How it was run: as §1

[4] = compound: C1=CC2=C(C=CC(=C2)/C=C\3/C(=O)NC(=NCC4=CC=CS4)S3)N=C1
How it was run: as §1

[5] = compound: C1=CC2=NC=CN=C2C=C1/C=C/3\C(=O)NC(=O)S3
How it was run: as §1

[6] = compound: C1=CC=C(C=C1)C2=NC(=C(N2)C3=CC=NC=C3)C4=CC(=C(C=C4)Cl)O
How it was run: as §1

[7] = compound: C1=CC=C2C(=C1)C3=NNC4=CC=CC(=C43)C2=O
How it was run: as §1

[8] = compound: C1CCN(C1)C(=O)NC2=CC=CC(=C2)NC3=NC=C(C(=N3)NCCC4=CN=CN4)Br
How it was run: as §1

[9] = compound: C1CN(CCC1(CC2=CC=C(C=C2)Cl)N)C3=NC=NC4=C3C=CN4
How it was run: as §1

[10] = compound: C1COCCN1CCN2C3=CC=CC=C3N=C2NC(=O)C4=CC(=CC=C4)[N+](=O)[O-] [IRAK-1-4 Inhibitor I]
How it was run: as §1

[11] = compound: C=CC(=O)N1CCC[C@@H](n2nc(-c3ccc(Oc4ccccc4)cc3)c3c(N)ncnc32)C1 [ibrutinib]
How it was run: as §1

[12] = compound: CC(=O)c1cnc2ccc(-c3cc(Cl)c(O)c(Cl)c3)nc2c1N[C@H]1CC[C@H](CN(C)C)CC1
How it was run: as §1

[13] = compound: CC(C)(C)Cn1c(N)nc2ccc(-c3[nH]c(C(C)(C)C)nc3-c3ccc(F)cc3)nc21 [ralimetinib]
How it was run: as §1

[14] = compound: CC(C)(O)CC(=O)NCCn1ccc2ncnc(Nc3ccc(Oc4cccc(C(F)(F)F)c4)c(Cl)c3)c21
How it was run: as §1

[15] = compound: CC(C)C1=C2N=C(C=C(N2N=C1)NCC3=CC=CC=C3)NCCCCCCN
How it was run: as §1

[16] = compound: CC1=C(C(CC(=O)N1)C2=CC=C(C=C2)C(F)(F)F)C(=O)NC3=C(C=C4C(=C3)C=NN4)F
How it was run: as §1

[17] = compound: CC1=C(C2=C(C=C1)C(=O)C3=CC=CC=C3N2CCCN)C
How it was run: as §1

[18] = compound: CC1=C(C=C(C=C1)NC(=O)C2=CC(=CC=C2)C(C)(C)C#N)NC3=CC4=C(C=C3)N=CN(C4=O)C
How it was run: as §1

[19] = compound: CC1=C(C=C(C=C1)NC(=O)C2=CC(=CC=C2)N(C)C)NC(=O)C3=CC=C(C=C3)O
How it was run: as §1

[20] = compound: CC1=CC=C(C=C1)SC2=C3C=C(SC3=CN=C2)C(=O)N
How it was run: as §1

Measured: log2 fold change

TRIM23 (UniProt P36406)
UniProt P36406, sequence (P36406 whole entry, looked up): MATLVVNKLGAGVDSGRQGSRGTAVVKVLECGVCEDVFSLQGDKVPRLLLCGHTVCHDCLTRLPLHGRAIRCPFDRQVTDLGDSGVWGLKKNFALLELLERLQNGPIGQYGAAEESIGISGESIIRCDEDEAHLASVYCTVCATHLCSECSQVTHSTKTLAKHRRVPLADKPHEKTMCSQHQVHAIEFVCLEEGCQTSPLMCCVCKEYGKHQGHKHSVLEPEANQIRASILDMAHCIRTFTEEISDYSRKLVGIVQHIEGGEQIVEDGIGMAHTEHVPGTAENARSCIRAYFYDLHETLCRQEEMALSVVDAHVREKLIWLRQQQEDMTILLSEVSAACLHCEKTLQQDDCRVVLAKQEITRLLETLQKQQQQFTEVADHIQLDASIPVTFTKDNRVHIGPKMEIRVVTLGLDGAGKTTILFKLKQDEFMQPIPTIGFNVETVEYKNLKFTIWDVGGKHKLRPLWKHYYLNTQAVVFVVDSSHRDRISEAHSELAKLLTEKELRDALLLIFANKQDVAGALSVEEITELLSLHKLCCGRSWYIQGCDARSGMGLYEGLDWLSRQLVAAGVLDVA
inactive: [1] -0.044 | [2] -0.022 | [3] 0.037 | [4] 0.014 | [5] 0.034 | [6] 0.493 | [7] -0.011 | [8] -0.017 | [9] 0.105 | [10] 0.183 | [11] -0.031 | [12] 0.061 | [13] -0.102 | [14] -0.085 | [15] -0.056 | [16] 0.026 | [17] -0.065 | [18] 0.099 | [19] -0.22 | [20] -0.022

UBR4 (UniProt Q5T4S7)
inactive: [1] 0 | [2] 0.039 | [3] -0.016 | [4] 0.017 | [5] -0.006 | [6] 0.008 | [7] -0.01 | [8] -0.021 | [9] 0.002 | [10] -0.009 | [11] -0.019 | [12] -0.008 | [13] 0.02 | [14] -0.011 | [15] -0.02 | [16] 0.003 | [17] 0.011 | [18] 0.009 | [19] 0.014 | [20] 0.01

TMEM164 (UniProt Q5U3C3)
UniProt Q5U3C3, sequence (Q5U3C3 whole entry, looked up): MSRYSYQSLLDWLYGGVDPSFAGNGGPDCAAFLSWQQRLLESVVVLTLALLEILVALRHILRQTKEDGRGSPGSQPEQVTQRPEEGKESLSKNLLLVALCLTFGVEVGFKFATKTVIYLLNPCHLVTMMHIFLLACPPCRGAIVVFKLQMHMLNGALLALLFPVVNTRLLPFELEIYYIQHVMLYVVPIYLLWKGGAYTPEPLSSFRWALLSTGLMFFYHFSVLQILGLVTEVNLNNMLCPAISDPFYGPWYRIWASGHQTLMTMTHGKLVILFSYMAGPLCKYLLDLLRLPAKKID
inactive: [1] 0.067 | [2] -0.141 | [3] -0.009 | [4] -0.093 | [5] 0.104 | [6] -0.056 | [7] -0.211 | [8] -0.057 | [9] 0.153 | [10] 0.094 | [11] 0.053 | [12] -0.066 | [13] -0.171 | [14] -0.252 | [15] -0.035 | [16] -0.184 | [17] -0.153 | [18] 0.255 | [19] 0.027 | [20] -0.061

TLK2 isoform 2 (UniProt Q86UE8)
UniProt Q86UE8, sequence (Q86UE8 whole entry, looked up): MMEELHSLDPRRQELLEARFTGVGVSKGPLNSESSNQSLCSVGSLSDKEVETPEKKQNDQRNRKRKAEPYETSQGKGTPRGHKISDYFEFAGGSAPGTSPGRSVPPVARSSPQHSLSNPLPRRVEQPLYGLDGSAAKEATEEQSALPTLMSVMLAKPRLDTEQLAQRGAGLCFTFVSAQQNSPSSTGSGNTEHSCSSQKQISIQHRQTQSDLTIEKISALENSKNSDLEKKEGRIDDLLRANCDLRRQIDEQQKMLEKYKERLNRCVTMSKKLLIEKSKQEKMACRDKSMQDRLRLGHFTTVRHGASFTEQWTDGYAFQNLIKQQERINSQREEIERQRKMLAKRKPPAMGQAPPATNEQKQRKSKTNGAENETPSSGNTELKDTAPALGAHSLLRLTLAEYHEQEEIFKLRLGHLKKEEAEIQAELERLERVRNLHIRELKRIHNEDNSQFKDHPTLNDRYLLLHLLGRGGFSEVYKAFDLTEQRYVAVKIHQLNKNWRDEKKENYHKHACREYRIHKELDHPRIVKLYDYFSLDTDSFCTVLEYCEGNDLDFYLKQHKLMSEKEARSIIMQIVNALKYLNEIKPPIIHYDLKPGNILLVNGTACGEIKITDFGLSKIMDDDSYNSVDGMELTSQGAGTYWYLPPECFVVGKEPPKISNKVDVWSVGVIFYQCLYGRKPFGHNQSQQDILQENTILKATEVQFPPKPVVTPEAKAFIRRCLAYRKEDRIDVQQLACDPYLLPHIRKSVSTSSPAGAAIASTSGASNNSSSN
inactive: [1] -0.071 | [2] -0.076 | [3] 0.054 | [4] -0.006 | [5] 0.014 | [6] 0.001 | [7] 0.171 | [8] -0.012 | [9] 0.021 | [10] -0.058 | [11] -0.021 | [12] 0.104 | [13] 0.035 | [14] -0.018 | [15] 0.007 | [16] -0.009 | [17] 0.051 | [18] 0 | [19] 0.025 | [20] -0.055

TRIM56 (UniProt Q9BRZ2)
UniProt Q9BRZ2, sequence (Q9BRZ2 whole entry, looked up): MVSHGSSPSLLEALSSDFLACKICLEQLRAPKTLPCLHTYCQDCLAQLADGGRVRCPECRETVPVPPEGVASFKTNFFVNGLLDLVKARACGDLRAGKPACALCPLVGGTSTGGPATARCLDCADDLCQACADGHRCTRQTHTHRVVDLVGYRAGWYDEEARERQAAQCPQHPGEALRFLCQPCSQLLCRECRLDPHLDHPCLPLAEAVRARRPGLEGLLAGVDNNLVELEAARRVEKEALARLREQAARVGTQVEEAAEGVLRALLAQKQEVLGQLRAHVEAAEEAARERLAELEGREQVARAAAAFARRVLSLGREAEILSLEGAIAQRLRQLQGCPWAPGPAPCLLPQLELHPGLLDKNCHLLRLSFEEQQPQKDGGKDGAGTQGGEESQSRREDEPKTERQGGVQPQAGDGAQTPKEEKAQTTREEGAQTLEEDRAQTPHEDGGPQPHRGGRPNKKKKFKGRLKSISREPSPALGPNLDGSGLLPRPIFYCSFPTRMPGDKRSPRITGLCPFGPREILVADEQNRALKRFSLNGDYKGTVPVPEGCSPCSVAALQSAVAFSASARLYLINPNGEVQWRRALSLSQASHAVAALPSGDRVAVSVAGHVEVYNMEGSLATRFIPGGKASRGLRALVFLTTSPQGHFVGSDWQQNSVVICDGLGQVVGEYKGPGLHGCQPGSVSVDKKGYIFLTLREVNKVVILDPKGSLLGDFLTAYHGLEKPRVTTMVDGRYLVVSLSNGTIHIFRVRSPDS
inactive: [1] 0.053 | [2] -0.021 | [3] 0.021 | [4] -0.049 | [5] 0.141 | [6] -0.013 | [7] 0.033 | [8] 0.039 | [9] 0.003 | [10] 0.062 | [11] 0.023 | [12] 0.007 | [13] 0.028 | [14] 0.001 | [15] -0.03 | [16] 0 | [17] 0.002 | [18] -0.06 | [19] 0.014 | [20] 0.033

TUBE1 (UniProt Q9UJT0)
UniProt Q9UJT0, sequence (Q9UJT0 whole entry, looked up): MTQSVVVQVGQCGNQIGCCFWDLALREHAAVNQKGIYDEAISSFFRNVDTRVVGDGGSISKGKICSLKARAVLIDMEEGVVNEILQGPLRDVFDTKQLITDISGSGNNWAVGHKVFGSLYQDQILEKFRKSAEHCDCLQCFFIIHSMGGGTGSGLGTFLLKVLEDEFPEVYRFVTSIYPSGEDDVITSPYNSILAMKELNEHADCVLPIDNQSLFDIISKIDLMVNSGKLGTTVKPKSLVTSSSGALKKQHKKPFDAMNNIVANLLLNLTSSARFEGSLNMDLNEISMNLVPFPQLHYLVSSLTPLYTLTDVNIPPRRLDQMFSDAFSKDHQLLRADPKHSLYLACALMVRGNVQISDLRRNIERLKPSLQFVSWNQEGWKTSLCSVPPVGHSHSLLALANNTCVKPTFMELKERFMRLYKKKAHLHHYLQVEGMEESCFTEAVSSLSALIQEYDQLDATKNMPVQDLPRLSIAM
inactive: [1] 0.051 | [2] -0.267 | [3] 0.095 | [4] -0.059 | [5] -0.063 | [6] -0.078 | [7] -0.033 | [8] -0.113 | [9] 0.047 | [10] 0.023 | [11] 0.065 | [12] -0.017 | [13] 0.05 | [14] -0.034 | [15] 0.024 | [16] -0.001 | [17] 0.027 | [18] -0.02 | [19] 0.001 | [20] -0.03

THOC5 (UniProt Q13769)
UniProt Q13769, sequence (Q13769 whole entry, looked up): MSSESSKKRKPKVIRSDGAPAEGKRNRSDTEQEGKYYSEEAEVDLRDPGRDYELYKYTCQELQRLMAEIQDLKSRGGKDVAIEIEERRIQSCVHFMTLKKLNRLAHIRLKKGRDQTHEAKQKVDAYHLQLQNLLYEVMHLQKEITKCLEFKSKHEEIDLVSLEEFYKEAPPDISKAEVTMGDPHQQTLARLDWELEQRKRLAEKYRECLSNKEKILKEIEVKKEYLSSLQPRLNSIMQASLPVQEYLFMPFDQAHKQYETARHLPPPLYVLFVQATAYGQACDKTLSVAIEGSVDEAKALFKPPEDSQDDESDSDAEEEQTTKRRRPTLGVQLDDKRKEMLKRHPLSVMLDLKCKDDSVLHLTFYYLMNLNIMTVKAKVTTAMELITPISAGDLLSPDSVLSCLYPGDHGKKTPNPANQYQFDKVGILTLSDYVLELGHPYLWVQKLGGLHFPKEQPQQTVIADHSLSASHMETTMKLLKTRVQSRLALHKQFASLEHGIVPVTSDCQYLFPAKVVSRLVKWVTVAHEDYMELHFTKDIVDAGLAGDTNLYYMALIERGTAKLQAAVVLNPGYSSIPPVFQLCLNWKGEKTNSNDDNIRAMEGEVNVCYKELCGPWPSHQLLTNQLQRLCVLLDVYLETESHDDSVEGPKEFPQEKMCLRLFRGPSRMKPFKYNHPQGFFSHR
inactive: [1] 0.013 | [2] -0.105 | [3] 0.036 | [4] -0.035 | [5] 0.008 | [6] -0.001 | [7] -0.016 | [8] 0.005 | [9] 0.001 | [10] -0.012 | [11] 0.023 | [12] 0.004 | [13] 0.015 | [14] -0.011 | [15] 0.008 | [16] -0.011 | [17] -0.002 | [18] 0.004 | [19] 0.018 | [20] -0.001

TTI2 (UniProt Q6NXR4)
UniProt Q6NXR4, sequence (Q6NXR4 whole entry, looked up): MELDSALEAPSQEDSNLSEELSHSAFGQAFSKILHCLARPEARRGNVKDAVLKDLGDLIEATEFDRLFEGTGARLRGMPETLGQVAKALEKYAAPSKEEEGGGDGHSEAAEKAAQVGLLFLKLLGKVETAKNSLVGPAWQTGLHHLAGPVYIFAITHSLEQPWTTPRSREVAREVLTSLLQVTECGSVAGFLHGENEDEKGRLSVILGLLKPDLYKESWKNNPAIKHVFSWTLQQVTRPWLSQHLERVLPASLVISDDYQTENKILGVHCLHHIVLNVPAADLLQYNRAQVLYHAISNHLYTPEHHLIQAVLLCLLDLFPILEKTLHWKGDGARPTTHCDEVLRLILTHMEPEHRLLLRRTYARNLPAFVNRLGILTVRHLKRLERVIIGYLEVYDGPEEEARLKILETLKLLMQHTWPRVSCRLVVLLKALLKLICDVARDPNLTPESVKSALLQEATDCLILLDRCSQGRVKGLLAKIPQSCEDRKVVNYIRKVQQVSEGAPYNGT
inactive: [1] -0.003 | [2] 0.037 | [3] 0.023 | [4] 0.047 | [5] 0.013 | [6] 0.012 | [7] -0.015 | [8] -0.028 | [9] 0.007 | [10] 0.014 | [11] 0.012 | [12] 0.016 | [13] 0.019 | [14] -0.062 | [15] -0.004 | [16] -0.009 | [17] 0.018 | [18] -0.009 | [19] -0.015 | [20] -0.017

UBE2D1 (UniProt P51668)
UniProt P51668, sequence (P51668 whole entry, looked up): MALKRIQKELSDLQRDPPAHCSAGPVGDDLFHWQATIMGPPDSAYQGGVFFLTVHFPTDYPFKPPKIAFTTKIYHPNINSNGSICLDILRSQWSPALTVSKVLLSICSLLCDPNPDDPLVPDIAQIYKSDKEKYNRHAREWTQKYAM
inactive: [1] -0.043 | [2] 0.008 | [3] 0.072 | [4] -0.007 | [5] -0.032 | [6] 0.008 | [7] -0.006 | [8] -0.042 | [9] 0.015 | [10] -0.038 | [11] -0.033 | [12] 0.017 | [13] -0.009 | [14] 0.073 | [15] 0.01 | [16] -0.03 | [17] -0.007 | [18] -0.002 | [19] 0.043 | [20] -0.007

TPP2 (UniProt Q5VZU9)
inactive: [1] 0.043 | [2] -0.036 | [3] 0.086 | [4] -0.012 | [5] 0 | [6] 0.131 | [7] -0.013 | [8] 0 | [9] 0.066 | [10] 0.005 | [11] 0.073 | [12] -0.025 | [13] -0.018 | [14] 0.046 | [15] -0.041 | [16] 0.056 | [17] 0.018 | [18] -0.049 | [19] -0.017 | [20] 0.061

UBE2L6 (UniProt O14933)
UniProt O14933, sequence (O14933 whole entry, looked up): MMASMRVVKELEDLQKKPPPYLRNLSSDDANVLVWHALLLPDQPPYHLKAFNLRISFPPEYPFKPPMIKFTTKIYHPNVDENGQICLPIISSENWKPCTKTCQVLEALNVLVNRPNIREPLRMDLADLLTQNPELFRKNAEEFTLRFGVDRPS
inactive: [1] 0.062 | [2] -0.03 | [3] 0.007 | [4] -0.003 | [5] -0.065 | [6] -0.001 | [7] 0.023 | [8] -0.014 | [9] 0.144 | [10] 0.047 | [11] 0.152 | [12] 0.012 | [13] -0.002 | [14] -0.041 | [15] -0.009 | [16] -0.033 | [17] -0.014 | [18] -0.019 | [19] -0.007 | [20] 0.002

TBL2 (UniProt Q9Y4P3)
UniProt Q9Y4P3, sequence (Q9Y4P3 whole entry, looked up): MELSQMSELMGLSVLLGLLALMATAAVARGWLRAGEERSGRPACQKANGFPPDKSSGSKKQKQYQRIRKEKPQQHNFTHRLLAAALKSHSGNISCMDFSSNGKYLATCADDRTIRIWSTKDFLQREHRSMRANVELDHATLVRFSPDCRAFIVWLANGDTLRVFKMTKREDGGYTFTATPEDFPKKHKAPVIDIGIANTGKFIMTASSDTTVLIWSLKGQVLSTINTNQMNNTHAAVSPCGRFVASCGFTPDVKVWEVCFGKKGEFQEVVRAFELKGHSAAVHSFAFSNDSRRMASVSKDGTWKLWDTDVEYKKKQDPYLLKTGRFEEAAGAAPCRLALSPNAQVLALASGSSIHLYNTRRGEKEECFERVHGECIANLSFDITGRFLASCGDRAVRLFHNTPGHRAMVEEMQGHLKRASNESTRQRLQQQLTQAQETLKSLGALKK
inactive: [1] -0.019 | [2] 0.061 | [3] -0.027 | [4] 0.061 | [5] -0.023 | [6] 0.038 | [7] -0.06 | [8] -0.027 | [9] 0.001 | [10] -0.022 | [11] 0.014 | [12] 0.059 | [13] 0.005 | [14] -0.001 | [15] 0 | [16] 0.045 | [17] 0.031 | [18] -0.008 | [19] 0.03 | [20] 0.05
